MEKK3 PB1 HTS: raises or lowers MEK5 binding to the human MEKK3 PB1 domain; binding response (% of control), % at 10 µM; AID 1529; Q99759; hit rate 1.4% among 290,000; bead-based flow cytometry, Alexa488-MEK5 binding to MEKK3; actives lie on both sides; 0 = blocked by unlabeled MEK5, 100 = vehicle;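 active = binding response more than 3 SD above or below the average of its plate-row segment, actives on both sides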;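 note: Alexa488 bead fluorescence after subtracting the streptavidin-only scavenger bead signal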
MEKK2mut PB1 HTS: signal of MEK5 binding to mutant human MEKK2 PB1 domain | hit rate 0.35% among 290,000 | AID 1530 | percent response, % at 10 µM | bead flow cytometry, Alexa488-MEK5 binding to MEKK2 mutant; in the data active = percent response above about 24%, passing the limit was not always enough
MEKK2wt PB1 HTS: raises or lowers MEK5 binding to wildtype human MEKK2 PB1 domain; Q9Y2U5; bead flow cytometry, Alexa488-MEK5 binding to MEKK2 WT; actives lie on both sides; binding response (% of control), % at 10 µM; hit rate 1.1% among 290,000; in the data active = binding response below about 67% or above about 130%
VLA-4 inh: inhibition in a human VLA-4 binding assay; inhibition, % (about 7 µM as worked out from the volumes in the protocol); hit rate 0.2% among 330,000; P13612; VLA-4 expressing cells, ligand binding flow cytometry; AID 2557; in the data active = inhibition above about 50%
A number is an active result; – = inactive; · = no result given; [ ] = remark or other dose. Only some compounds are listed: those with a hit (about 2.2% of all), similar ones and a draw of the others.

SMILES	MEKK3 PB1 HTS	MEKK2mut PB1 HTS	MEKK2wt PB1 HTS	VLA-4 inh
Cc1c(C)n(C)c2ccc(C(=O)NCCCN3CCCCC3C)cc12 (configuration not stated)	–	35.0	178.0	–
C(=N\N=C\c1ccncc1)/c1ccncc1	·	·	·	–
Cc1ccc(NC(=O)c2ccco2)c(NC(=O)c2ccccc2)c1	0.0[inhibitor]	–	-12[inhibitor]	–
COc1ccc(CN(C)CC(O)COC(c2ccc(OC)cc2)c2ccc(OC)cc2)cc1 (configuration not stated)	–	–	147.0	–
O=S(=O)(Nc1ccc(N2CCCCC2)cc1)c1ccc(F)cc1F	–	–	-10.0	–
COc1ccccc1N1CCN(Cc2cc3c(cc2[N+](=O)[O-])OCO3)CC1	–	–	–	–
COC(=O)C/C=N/N=C1/NC(=O)/C(=C/C(=O)O)S1	–	–	1.0	–
CCC(C)N(C(=O)COC(=O)CNC(=O)c1sc2ccccc2c1Cl)C1CCS(=O)(=O)C1 (configuration not stated)	–	–	–	–
CC(C)CC(=O)Nc1nc2ccc(S(C)(=O)=O)cc2s1	–	–	-11	–
C=CCN(CC(=O)NC1CCCC1)C(=O)C(=O)Nc1ccc2c(c1)OCCO2	–	–	–	–
Cc1ccc(C(=O)Nc2ccc(N3CCN(C(=O)c4cccs4)CC3)cc2)c(Cl)c1	–	–	–	–
CCC(=O)NC(c1cccs1)c1cc([N+](=O)[O-])c2cccnc2c1O (configuration not stated)	128.0	–	–	–
CCn1c(C)c(C)c2cc(C(=O)NCCCN3CCCCC3)ccc21	–	31	1.0	–
O=C(CCNC(=O)C1CCN(S(=O)(=O)c2ccccc2)CC1)NCc1ccc(Cl)cc1Cl	–	–	–	–
CCOc1ccc(-c2ccc(SCc3ccccn3)nn2)cc1	–	–	–	61
C=CCNC(=O)c1onc(CS(=O)(=O)c2cc(C)cc(C)c2)c1C(=O)NCC=C	·	·	·	–
COc1ccc(CCN2CC(C(=O)NCCc3cn[nH]c3)CCC2=O)cc1 (configuration not stated)	–	–	–	–
CC(=O)NC(Cc1cccc(F)c1)C(=O)NC1CCN(c2ncccc2[N+](=O)[O-])CC1 (configuration not stated)	–	–	–	57
Cc1ccc(NC(=S)NC(=O)C2CCC2)cc1C	–	–	–	–
COc1ccc(CN(C)CC(O)COc2ccc(-c3ccccc3)cc2)cc1OC (configuration not stated)	–	–	136.0	–
Cc1[nH]c2ccc(C(=O)NCCCN3CCCCCC3)cc2c1C	–	27	173	–
Nc1ccc(Br)cc1C(=O)O	–	–	–	–
Nc1ccc(O)c(C(=O)O)c1	–	–	–	50.7
CCN1CCCC1CNC(=O)c1ccc2c(c1)NC(=O)/C(=C\c1ccc(OC)c(OC)c1)S2 (configuration not stated)	–	25	153[inhibitor]	–
Cc1ccc(-c2c[n+](CC(=O)Nc3c(C)cccc3C)c3n2CCC3)cc1	–	–	–	–
SMILES	MEKK3 PB1 HTS	MEKK2mut PB1 HTS	MEKK2wt PB1 HTS	VLA-4 inh
CC1CCCCN1CCNC(=O)c1ccc2c(=O)n(Cc3ccc(Cl)cc3)c(=S)[nH]c2c1 (configuration not stated)	–	33.0	169.0	–
CC1(C)C/C(=N\NC(=S)Nc2ccccc2F)c2cc(O)ccc2O1	–	–	–	–
CCN(CC)S(=O)(=O)c1ccc(C)c(NC(=S)NNC(=O)C2CC2)c1	–	–	–	–
CCOC(=O)c1c(NC(=O)C(NCCN(C)C)c2ccccc2)sc2c1CCCC2 (configuration not stated)	–	43	171	–
CCOC(=O)/C(=C/c1ccc(OC(=O)c2ccccc2)cc1)C(C)=O	–	–	4.0	–
N#Cc1ccc(COC(=O)c2cnc3ccccc3n2)cc1	–	–	–	–
CC1(c2ccc([N+](=O)[O-])cc2)NC(=O)NC1=O (configuration not stated)	–	–	–	–
Cc1ccc(NC(=S)N(CCCN2CCCC2)Cc2cccn2Cc2ccc(Cl)cc2)cc1Cl	–	–	317.0	–
CCOc1cc(/C=C2\C(=O)N(CCc3ccc(OC)c(OC)c3)C(C)=C2C(=O)OC)ccc1O	60[inhibitor]	–	–	–
COc1ccc(N(C)C(=O)c2oc(=O)c3ccccc3c2-c2ccccc2)c(OC)c1	–	–	–	–
CC(C)(C)C(=O)/C=c1\s/c(=C\c2ccc(-c3ccc([N+](=O)[O-])cc3)o2)c(=O)n1CC(=O)NC(N)=O	–	396	241	·
Cc1cccc(/C=C2/Sc3ccc(C(=O)NCCN4CCCC4)cc3NC2=O)c1	–	46	183	–
CCOc1ccc(OCC)c(NC(=O)Cn2c(C)nc3ccccc3c2=O)c1	–	–	–	–
COc1ccc(NC(=S)N(CCCN2CCCC2)Cc2cccn2Cc2ccc(Cl)cc2)cc1Cl	–	161.0	293.0	–
CN(Cc1cccnc1)C(=O)CCCc1c[nH]c2ccccc12	–	26	135	–
COc1ccc(C(OCC(O)CN(C)C2CCCCC2)c2ccc(OC)cc2)cc1 (configuration not stated)	–	–	161.0	–
Cc1cccc(NC(=O)CSc2nsc(SCC(=O)Nc3cccc(C)c3)c2C#N)c1	–	–	29	–
COc1ccc2c([N+](=O)[O-])c(Cl)[nH]c2c1	–	–	-6.0	–
O=C(CNC(=O)c1ccc(Cl)cc1Cl)OCN1C(=O)c2ccccc2C1=O	·	·	·	–
O=C(NCc1ccccc1Cl)C1CCC(CNc2nc(=S)[nH]c3ccccc23)CC1 (configuration not stated)	–	–	14.0	–
COc1cc(N)ccc1C(=O)O	–	–	–	–
COCCCNC(=O)C1=CCN(S(=O)(=O)c2ccc(C)cc2)CC1	–	–	–	–
O=C1CN(C(=O)C2CCC(=O)N(CCc3ccc(Cl)cc3)C2)CCN1 (configuration not stated)	–	–	–	–
COc1cc(O)c(C(CC(=O)N2CCCC2)c2ccc3c(c2)OCO3)c(OC)c1 (configuration not stated)	–	–	–	–
COC(=O)Cc1nc(Nc2ccccc2)sc1C	–	–	–	–
SMILES	MEKK3 PB1 HTS	MEKK2mut PB1 HTS	MEKK2wt PB1 HTS	VLA-4 inh
CN1CC(c2ccccc2)Oc2ccccc2C1=S (configuration not stated)	·	·	·	–
CCOc1ccc2nc(N(CCN(CC)CC)C(=O)/C=C/c3cccs3)sc2c1	–	–	157.0	–
O=C(NCCc1ccccc1)C1CCN(C(=O)c2ccc(F)cc2)CC1	–	–	–	–
CCn1c(C)c(C)c2cc(C(=O)NCCCN3CCCCCC3)ccc21	–	–	136	–
CC(=O)N1CC(C)Sc2ccc(S(=O)(=O)NC(C)c3ccccc3)cc21 (configuration not stated)	80[inhibitor]	–	64[inhibitor]	–
CC(C)NC(=O)COC(=O)c1ccccc1C(=O)c1ccccc1	–	–	–	–
Cc1cc(N/N=C/c2ccc(F)cc2)nc(NCc2ccccc2)n1	–	–	–	–
O=C(O)C(c1ccccc1)N1C(=O)/C(=C\c2ccc(-c3ccccc3Cl)o2)SC1=S (configuration not stated)	–	–	–	–
